Assay results: PubChem BioAssay (EPA / NIEHS)
The source made the active and inactive calls. Rule for the calls: active = hit-call score of the fitted dose curve at least 0.9, where 1 is the maximum; inactive = score below 0.9.

Test system: not listed separately
Assay: ATG_Ets_CIS: Attagene CIS-FACTORIAL HepG2 Assay for human Erythroblast Transformation Specific (ETS) (AID 2282941)
Conditions: HepG2 ETS cis-reporter transcription, actives raise or lower the signal
Method in brief: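 Multiplexed reporter transcript profiling: HepG2, 24 h treatment, total RNA to cDNA, PCR, 6-FAM labelling, HpaI cut, capillary electrophoresis. Gain- or loss-of-signal fitted against DMSO.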

SMILES | outcome
S=c1[nH]c2ccccc2s1 | inactive
Cc1cn([C@H]2C=C[C@@H](CO)O2)c(=O)[nH]c1=O | inactive
NCCOCCOCCN | inactive
Cc1occc(=O)c1O | inactive
CCCCC(CC)CO (stereo not drawn) | inactive
CCCCC(CC)COC(=O)CCCCCCCC(=O)OCC(CC)CCCC (stereo not drawn) | inactive
O=C1O[C@H]([C@H](O)CO)C(O)=C1O | inactive
CCCC(=O)O | inactive
O=NO | inactive
Cn1cnc2c1c(=O)[nH]c(=O)n2C | inactive
CCC(C)N(C)C(=O)c1cc2ccccc2c(-c2ccccc2Cl)n1 (stereo not drawn) | inactive
O=C(O)c1[nH]n(-c2ccc(S(=O)(=O)O)cc2)c(=O)c1N=Nc1ccc(S(=O)(=O)O)cc1 | inactive

Molecular target: Hepatocyte nuclear factor 3-beta (Homo sapiens) (UniProt Q9Y261)
Sequence (Q9Y261 whole entry, looked up): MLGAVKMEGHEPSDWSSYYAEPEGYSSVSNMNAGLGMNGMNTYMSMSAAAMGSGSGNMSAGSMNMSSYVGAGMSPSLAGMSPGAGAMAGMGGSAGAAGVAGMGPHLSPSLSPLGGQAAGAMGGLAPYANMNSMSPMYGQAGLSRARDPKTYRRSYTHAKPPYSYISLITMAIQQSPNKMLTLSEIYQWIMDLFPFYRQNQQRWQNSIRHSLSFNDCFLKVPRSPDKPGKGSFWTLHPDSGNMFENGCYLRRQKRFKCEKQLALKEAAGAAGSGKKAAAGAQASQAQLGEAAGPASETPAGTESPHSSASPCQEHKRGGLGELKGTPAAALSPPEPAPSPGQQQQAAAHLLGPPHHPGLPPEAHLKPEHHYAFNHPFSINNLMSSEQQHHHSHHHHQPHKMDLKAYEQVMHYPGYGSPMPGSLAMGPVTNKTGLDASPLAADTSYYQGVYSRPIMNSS
Assay: ATG_FoxA2_CIS: Attagene CIS-FACTORIAL HepG2 Assay for human Forkhead box A2 (FOXA2) (AID 2282942)
Conditions: HepG2 cis-reporter transcription factor activity, 24 h; actives raise or lower the signal
Method in brief: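 Fluorescence signal of reporter cDNA fragments, separated by capillary electrophoresis, reflects endogenous transcription factor activity in transfected HepG2 after 24 h. Both increases and decreases fitted against DMSO.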

SMILES | outcome
S=c1[nH]c2ccccc2s1 | inactive
Cc1cn([C@H]2C=C[C@@H](CO)O2)c(=O)[nH]c1=O | inactive
C#CC(O)C(CC)CCCC (stereo not drawn) | inactive
CCOCCOCCO | inactive
NCCOCCOCCN | inactive
Cc1occc(=O)c1O | inactive
CCCCC(CC)CO (stereo not drawn) | inactive
CCCC[C@H]1CN(CC2CCOCC2)C(=O)OC12CCN(C1(C)CCN(C(=O)c3c(C)ncnc3C)CC1)CC2 | inactive
C/C=C/C=C/C(=O)O | inactive
CCCCC(CC)COC(=O)CCCCCCCC(=O)OCC(CC)CCCC (stereo not drawn) | inactive
O=C1O[C@H]([C@H](O)CO)C(O)=C1O | inactive
Cc1ccc(-c2cc(C(F)(F)F)nn2-c2ccc(S(N)(=O)=O)cc2)cc1 | inactive
CCCC(=O)O | inactive
O=NO | inactive
c1ccc2occc2c1 | inactive
CC(=O)CC(c1ccccc1)c1c(O)c2ccccc2oc1=O (stereo not drawn) | inactive
CN(C)C(=O)NC1(c2ccccc2)CCN(CC[C@@]2(c3ccc(F)c(F)c3)CN(C(=O)c3ccccc3)CCO2)CC1 | inactive
O=C(Oc1ccccc1)c1cccc(C(=O)Oc2ccccc2)c1 | inactive
Cn1cnc2c1c(=O)[nH]c(=O)n2C | inactive
O=C(O)CN(CC(=O)O)CC(=O)O | inactive
COc1ccc(C(=O)Nc2nc3ccccc3c(NCc3ccccc3)c2C#N)cc1 | inactive
C/C=C/c1ccc(OC)cc1 | inactive
CCCCCCC(C=O)=Cc1ccccc1 | inactive
CCC(C)N(C)C(=O)c1cc2ccccc2c(-c2ccccc2Cl)n1 (stereo not drawn) | inactive
O=C(O)c1[nH]n(-c2ccc(S(=O)(=O)O)cc2)c(=O)c1N=Nc1ccc(S(=O)(=O)O)cc1 | inactive
Cc1ccc(C(C)(C)C)c(O)c1 | inactive
O=Cc1ccccc1C=O | inactive
COC(=O)CCC(=O)OC | inactive

Test system: not listed separately
Assay: ATG_FoxO_CIS: Attagene CIS-FACTORIAL HepG2 Assay for human Forkhead box O (FoxO) (AID 2282943)
Conditions: HepG2 Attagene cis-reporter, FoxO element, mRNA; actives raise or lower the signal
Method in brief: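 Read-out: fluorescence of 6-FAM-labelled reporter cDNA fragments resolved by capillary electrophoresis. Transiently transfected HepG2 cells were dosed for 24 h; activity fitted in both directions relative to DMSO controls.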

SMILES | outcome
S=c1[nH]c2ccccc2s1 | inactive
Cc1cn([C@H]2C=C[C@@H](CO)O2)c(=O)[nH]c1=O | inactive
C#CC(O)C(CC)CCCC (stereo not drawn) | inactive
CCOCCOCCO | inactive
NCCOCCOCCN | inactive
Cc1occc(=O)c1O | inactive
CCCCC(CC)CO (stereo not drawn) | inactive
CCCC[C@H]1CN(CC2CCOCC2)C(=O)OC12CCN(C1(C)CCN(C(=O)c3c(C)ncnc3C)CC1)CC2 | inactive
C/C=C/C=C/C(=O)O | inactive
CCCCC(CC)COC(=O)CCCCCCCC(=O)OCC(CC)CCCC (stereo not drawn) | inactive
O=C(O)c1cccnc1 | inactive
O=C1O[C@H]([C@H](O)CO)C(O)=C1O | inactive
Cc1ccc(-c2cc(C(F)(F)F)nn2-c2ccc(S(N)(=O)=O)cc2)cc1 | inactive
CCCC(=O)O | inactive
O=NO | inactive
c1ccc2occc2c1 | inactive
CC(=O)CC(c1ccccc1)c1c(O)c2ccccc2oc1=O (stereo not drawn) | inactive
CN(C)C(=O)NC1(c2ccccc2)CCN(CC[C@@]2(c3ccc(F)c(F)c3)CN(C(=O)c3ccccc3)CCO2)CC1 | inactive
O=C(Oc1ccccc1)c1cccc(C(=O)Oc2ccccc2)c1 | inactive
Cn1cnc2c1c(=O)[nH]c(=O)n2C | inactive
O=C(O)CN(CC(=O)O)CC(=O)O | inactive
COc1ccc(C(=O)Nc2nc3ccccc3c(NCc3ccccc3)c2C#N)cc1 | inactive
C/C=C/c1ccc(OC)cc1 | inactive
CCCCCCC(C=O)=Cc1ccccc1 | inactive
CCC(C)N(C)C(=O)c1cc2ccccc2c(-c2ccccc2Cl)n1 (stereo not drawn) | inactive
O=C(O)c1[nH]n(-c2ccc(S(=O)(=O)O)cc2)c(=O)c1N=Nc1ccc(S(=O)(=O)O)cc1 | inactive
Cc1ccc(C(C)(C)C)c(O)c1 | inactive
O=Cc1ccccc1C=O | inactive
COC(=O)CCC(=O)OC | inactive

Test system: not listed separately
Assay: ATG_GATA_CIS: Attagene CIS-FACTORIAL HepG2 Assay for human GATA Binding Protein (AID 2282944)
Conditions: HepG2 GATA cis-element reporter, Attagene multiplex mRNA; actives raise or lower the signal
Method in brief: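 Endogenous transcription factor activity was captured through cis-promoter-driven reporters in transfected HepG2 cells. After 24 h exposure, reporter transcripts were quantified by RT-PCR with fluorescent capillary electrophoresis, and responses fitted both directions against DMSO.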

SMILES | outcome | AC50
S=c1[nH]c2ccccc2s1 | inactive | 
Cc1cn([C@H]2C=C[C@@H](CO)O2)c(=O)[nH]c1=O | inactive | 
C#CC(O)C(CC)CCCC (stereo not drawn) |  | 168 µM (active)
CCOCCOCCO | inactive | 
NCCOCCOCCN | inactive | 
Cc1occc(=O)c1O | inactive | 
CCCCC(CC)CO (stereo not drawn) | inactive | 
CCCC[C@H]1CN(CC2CCOCC2)C(=O)OC12CCN(C1(C)CCN(C(=O)c3c(C)ncnc3C)CC1)CC2 | inactive | 
C/C=C/C=C/C(=O)O | inactive | 
CCCCC(CC)COC(=O)CCCCCCCC(=O)OCC(CC)CCCC (stereo not drawn) | inactive | 
O=C(O)c1cccnc1 | inactive | 
O=C1O[C@H]([C@H](O)CO)C(O)=C1O | inactive | 
Cc1ccc(-c2cc(C(F)(F)F)nn2-c2ccc(S(N)(=O)=O)cc2)cc1 | inactive | 
CCCC(=O)O | inactive | 
O=NO | inactive | 
c1ccc2occc2c1 | inactive | 
CC(=O)CC(c1ccccc1)c1c(O)c2ccccc2oc1=O (stereo not drawn) | inactive | 
CN(C)C(=O)NC1(c2ccccc2)CCN(CC[C@@]2(c3ccc(F)c(F)c3)CN(C(=O)c3ccccc3)CCO2)CC1 | inactive | 
O=C(Oc1ccccc1)c1cccc(C(=O)Oc2ccccc2)c1 | inactive | 
Cn1cnc2c1c(=O)[nH]c(=O)n2C | inactive | 
O=C(O)CN(CC(=O)O)CC(=O)O | inactive | 
COc1ccc(C(=O)Nc2nc3ccccc3c(NCc3ccccc3)c2C#N)cc1 | inactive | 
C/C=C/c1ccc(OC)cc1 | inactive | 
CCCCCCC(C=O)=Cc1ccccc1 | inactive | 
CCC(C)N(C)C(=O)c1cc2ccccc2c(-c2ccccc2Cl)n1 (stereo not drawn) | inactive | 
O=C(O)c1[nH]n(-c2ccc(S(=O)(=O)O)cc2)c(=O)c1N=Nc1ccc(S(=O)(=O)O)cc1 | inactive | 
Cc1ccc(C(C)(C)C)c(O)c1 | inactive | 
O=Cc1ccccc1C=O | inactive | 
COC(=O)CCC(=O)OC | inactive | 
